# Measurements: article PMC7862700, “An all-to-all approach to the identification of sequence-specific readers for epigenetic DNA modifications on cytosine”
# How the values were obtained:
# Assay in all cases: DAPPL (digital affinity profiling via proximity ligation, sequencing); 10 mM Tris-HCl pH 7.5, 50 mM NaCl, 1 mM DTT, 4% glycerol, room temperature, 30 min; GST-TFs on glutathione beads, 16-mer random dsDNA library, 0.1% formaldehyde crosslink after washing; high values mean tight binding
# [1] = molecular target: T1, FEV (Homo sapiens, UniProt Q99581 1-238); conditions: protein: recombinant; tags: N-terminal GST; dsDNA, one strand shown
# T1 sequence: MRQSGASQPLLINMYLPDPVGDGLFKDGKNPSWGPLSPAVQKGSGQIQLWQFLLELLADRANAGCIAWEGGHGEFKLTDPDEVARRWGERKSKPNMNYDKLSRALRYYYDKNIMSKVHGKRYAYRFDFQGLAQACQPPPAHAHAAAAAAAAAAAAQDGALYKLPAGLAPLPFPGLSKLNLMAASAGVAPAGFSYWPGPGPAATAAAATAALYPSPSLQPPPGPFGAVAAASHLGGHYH
# Method in brief: (§1)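 Pools were built from human transcription factors expressed in yeast as GST fusions, captured on glutathione beads and DNA-barcoded, along with a tag-only sample. Incubation with 200 nmole of a 16-mer random double-stranded DNA library lasted 30 min at room temperature in Tris/NaCl/DTT/glycerol buffer, and was followed by washing, 0.1% formaldehyde crosslinking, proximity ligation, PCR amplification and Illumina NextSeq500 sequencing. Binding signal is the quotient of each hexamer's read frequency for a factor and its frequency for the tag-only sample.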
# [2] = molecular target: ETV5 (Homo sapiens, UniProt P41161 1-510); conditions: protein: recombinant; tags: N-terminal GST; dsDNA, one strand shown
# ETV5, sequence (P41161 whole entry): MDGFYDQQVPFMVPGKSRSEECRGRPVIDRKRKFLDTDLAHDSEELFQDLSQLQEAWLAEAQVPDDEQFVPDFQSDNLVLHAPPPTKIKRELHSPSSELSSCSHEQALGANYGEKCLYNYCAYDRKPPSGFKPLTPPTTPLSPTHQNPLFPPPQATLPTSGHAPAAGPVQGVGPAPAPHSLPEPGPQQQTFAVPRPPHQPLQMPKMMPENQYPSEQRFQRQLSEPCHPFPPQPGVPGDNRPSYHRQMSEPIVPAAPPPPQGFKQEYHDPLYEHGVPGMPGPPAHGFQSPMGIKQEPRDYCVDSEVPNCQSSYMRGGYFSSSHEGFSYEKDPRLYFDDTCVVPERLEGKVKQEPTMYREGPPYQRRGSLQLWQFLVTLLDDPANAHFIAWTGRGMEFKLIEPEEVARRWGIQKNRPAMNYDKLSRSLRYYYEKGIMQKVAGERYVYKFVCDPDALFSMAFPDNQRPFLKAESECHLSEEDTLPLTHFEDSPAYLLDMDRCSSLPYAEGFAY
# Method in brief: as §1
# [3] = molecular target: HSF1 (Homo sapiens, UniProt Q00613 1-529); conditions: protein: recombinant; tags: N-terminal GST; chain copies: 3; dsDNA, one strand shown
# HSF1, sequence (Q00613 whole entry): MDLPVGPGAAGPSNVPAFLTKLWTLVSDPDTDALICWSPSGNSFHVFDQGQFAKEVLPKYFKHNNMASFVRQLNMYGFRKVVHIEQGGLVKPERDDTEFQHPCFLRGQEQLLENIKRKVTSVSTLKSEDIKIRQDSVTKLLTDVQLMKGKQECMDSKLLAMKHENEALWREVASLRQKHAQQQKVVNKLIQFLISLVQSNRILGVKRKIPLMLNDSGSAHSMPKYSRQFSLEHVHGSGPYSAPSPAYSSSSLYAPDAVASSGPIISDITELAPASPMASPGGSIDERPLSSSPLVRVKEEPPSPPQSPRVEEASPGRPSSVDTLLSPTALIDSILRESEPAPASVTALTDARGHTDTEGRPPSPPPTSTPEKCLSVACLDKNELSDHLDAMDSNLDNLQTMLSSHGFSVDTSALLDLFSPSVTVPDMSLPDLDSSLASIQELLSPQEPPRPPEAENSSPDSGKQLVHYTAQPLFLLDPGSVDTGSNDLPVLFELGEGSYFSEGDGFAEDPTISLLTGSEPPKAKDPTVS
# Method in brief: as §1
# [4] = molecular target: T2, SPIC (Homo sapiens, UniProt Q8N5J4 1-248); conditions: protein: recombinant; tags: N-terminal GST; dsDNA, one strand shown
# T2 sequence: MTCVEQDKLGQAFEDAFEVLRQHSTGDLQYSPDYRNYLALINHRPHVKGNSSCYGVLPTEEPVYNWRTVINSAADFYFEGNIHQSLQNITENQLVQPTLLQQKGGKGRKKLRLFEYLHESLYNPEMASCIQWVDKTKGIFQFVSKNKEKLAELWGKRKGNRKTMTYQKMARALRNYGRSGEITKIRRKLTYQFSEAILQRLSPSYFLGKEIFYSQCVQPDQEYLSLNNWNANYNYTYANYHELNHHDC
# Method in brief: as §1
# [5] = molecular target: ELF4 (Homo sapiens, UniProt Q99607 1-663); conditions: protein: recombinant; tags: N-terminal GST; dsDNA, one strand shown
# ELF4, sequence (Q99607 whole entry): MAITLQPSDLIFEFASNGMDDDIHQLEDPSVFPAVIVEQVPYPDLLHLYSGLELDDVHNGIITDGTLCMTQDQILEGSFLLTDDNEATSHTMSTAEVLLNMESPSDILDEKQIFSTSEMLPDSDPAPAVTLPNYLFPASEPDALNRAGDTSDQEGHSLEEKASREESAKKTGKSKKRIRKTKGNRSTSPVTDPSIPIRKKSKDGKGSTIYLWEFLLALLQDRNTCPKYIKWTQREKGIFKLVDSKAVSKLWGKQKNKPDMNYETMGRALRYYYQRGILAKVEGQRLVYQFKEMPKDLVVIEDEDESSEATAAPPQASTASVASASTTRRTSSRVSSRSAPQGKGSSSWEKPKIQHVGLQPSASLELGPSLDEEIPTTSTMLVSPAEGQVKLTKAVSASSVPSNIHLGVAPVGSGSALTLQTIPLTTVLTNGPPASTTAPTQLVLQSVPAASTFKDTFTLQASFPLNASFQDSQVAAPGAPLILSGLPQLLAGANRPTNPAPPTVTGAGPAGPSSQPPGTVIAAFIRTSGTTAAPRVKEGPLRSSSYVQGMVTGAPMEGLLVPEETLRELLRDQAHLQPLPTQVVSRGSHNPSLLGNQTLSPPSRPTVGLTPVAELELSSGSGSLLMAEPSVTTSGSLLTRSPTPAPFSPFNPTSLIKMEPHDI
# Method in brief: as §1
# [6] = molecular target: T3, ELK4 (Homo sapiens, UniProt P28324-2 1-405); conditions: protein: recombinant; tags: N-terminal GST; dsDNA, one strand shown
# T3 sequence: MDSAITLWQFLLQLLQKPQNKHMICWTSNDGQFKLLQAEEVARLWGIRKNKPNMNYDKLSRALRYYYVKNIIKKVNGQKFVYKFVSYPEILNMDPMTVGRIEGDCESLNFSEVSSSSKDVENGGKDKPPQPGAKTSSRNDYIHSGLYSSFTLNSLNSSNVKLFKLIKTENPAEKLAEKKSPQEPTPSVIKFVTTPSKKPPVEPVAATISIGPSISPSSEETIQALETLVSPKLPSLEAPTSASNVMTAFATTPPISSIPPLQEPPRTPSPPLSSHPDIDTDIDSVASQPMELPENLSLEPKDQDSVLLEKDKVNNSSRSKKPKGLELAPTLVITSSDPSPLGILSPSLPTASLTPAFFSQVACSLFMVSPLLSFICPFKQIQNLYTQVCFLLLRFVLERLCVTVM
# Method in brief: as §1
# [7] = molecular target: T4, ETV2 (Homo sapiens, UniProt O00321 1-342); conditions: protein: recombinant; tags: N-terminal GST; dsDNA, one strand shown
# T4 sequence: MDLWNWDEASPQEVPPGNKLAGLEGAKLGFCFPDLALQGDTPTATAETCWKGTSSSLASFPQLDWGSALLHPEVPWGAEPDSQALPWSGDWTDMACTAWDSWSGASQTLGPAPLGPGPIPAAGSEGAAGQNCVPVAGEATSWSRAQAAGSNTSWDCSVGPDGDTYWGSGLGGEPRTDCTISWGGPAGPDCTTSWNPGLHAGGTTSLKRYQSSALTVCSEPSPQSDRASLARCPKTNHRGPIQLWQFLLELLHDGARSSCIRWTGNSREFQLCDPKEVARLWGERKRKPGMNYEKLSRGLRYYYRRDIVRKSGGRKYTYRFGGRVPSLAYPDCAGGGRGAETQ
# Method in brief: as §1
# [8] = molecular target: T5, ELF3 (Homo sapiens, UniProt P78545 1-371); conditions: protein: recombinant; tags: N-terminal GST; dsDNA, one strand shown
# T5 sequence: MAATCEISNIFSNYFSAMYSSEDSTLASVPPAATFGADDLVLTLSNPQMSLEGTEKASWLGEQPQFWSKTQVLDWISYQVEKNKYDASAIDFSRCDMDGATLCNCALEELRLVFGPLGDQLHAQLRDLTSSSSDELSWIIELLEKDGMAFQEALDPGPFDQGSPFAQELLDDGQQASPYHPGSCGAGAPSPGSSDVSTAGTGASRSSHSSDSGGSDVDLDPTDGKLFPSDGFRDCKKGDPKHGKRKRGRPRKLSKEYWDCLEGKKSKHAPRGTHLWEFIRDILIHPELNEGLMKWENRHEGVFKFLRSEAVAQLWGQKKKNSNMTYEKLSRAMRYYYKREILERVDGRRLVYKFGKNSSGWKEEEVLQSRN
# Method in brief: as §1
# [9] = molecular target: CRX (Homo sapiens, UniProt O43186 1-299); conditions: protein: recombinant; tags: N-terminal GST; dsDNA, one strand shown
# CRX, sequence (O43186 whole entry): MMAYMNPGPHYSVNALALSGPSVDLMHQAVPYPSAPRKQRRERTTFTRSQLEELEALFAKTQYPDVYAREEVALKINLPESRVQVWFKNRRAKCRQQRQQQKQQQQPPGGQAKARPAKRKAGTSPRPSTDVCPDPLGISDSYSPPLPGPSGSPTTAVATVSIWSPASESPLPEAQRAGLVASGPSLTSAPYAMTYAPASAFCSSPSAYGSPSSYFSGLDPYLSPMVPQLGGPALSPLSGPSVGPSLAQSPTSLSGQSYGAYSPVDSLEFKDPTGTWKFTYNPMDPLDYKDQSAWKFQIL
# Method in brief: as §1
# [10] = molecular target: ETV1 (Homo sapiens, UniProt P50549 1-477); conditions: protein: recombinant; tags: N-terminal GST; dsDNA, one strand shown
# ETV1, sequence (P50549 whole entry): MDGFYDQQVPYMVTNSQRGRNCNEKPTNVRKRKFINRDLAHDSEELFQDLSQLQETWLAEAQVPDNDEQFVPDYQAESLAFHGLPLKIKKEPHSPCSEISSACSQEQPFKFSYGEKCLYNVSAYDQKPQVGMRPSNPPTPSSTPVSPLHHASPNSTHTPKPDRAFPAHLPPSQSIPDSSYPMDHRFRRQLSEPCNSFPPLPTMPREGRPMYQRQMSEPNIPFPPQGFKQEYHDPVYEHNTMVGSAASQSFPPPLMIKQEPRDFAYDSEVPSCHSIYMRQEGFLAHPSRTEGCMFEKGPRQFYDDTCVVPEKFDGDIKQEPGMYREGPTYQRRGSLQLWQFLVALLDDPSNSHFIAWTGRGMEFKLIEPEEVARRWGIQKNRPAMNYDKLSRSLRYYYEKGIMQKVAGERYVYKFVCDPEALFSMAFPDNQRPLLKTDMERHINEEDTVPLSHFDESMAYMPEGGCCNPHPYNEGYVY
# Method in brief: as §1
# [11] = molecular target: T6, ERF (Homo sapiens, UniProt P50548 1-548); conditions: protein: recombinant; tags: N-terminal GST; dsDNA, one strand shown
# T6 sequence: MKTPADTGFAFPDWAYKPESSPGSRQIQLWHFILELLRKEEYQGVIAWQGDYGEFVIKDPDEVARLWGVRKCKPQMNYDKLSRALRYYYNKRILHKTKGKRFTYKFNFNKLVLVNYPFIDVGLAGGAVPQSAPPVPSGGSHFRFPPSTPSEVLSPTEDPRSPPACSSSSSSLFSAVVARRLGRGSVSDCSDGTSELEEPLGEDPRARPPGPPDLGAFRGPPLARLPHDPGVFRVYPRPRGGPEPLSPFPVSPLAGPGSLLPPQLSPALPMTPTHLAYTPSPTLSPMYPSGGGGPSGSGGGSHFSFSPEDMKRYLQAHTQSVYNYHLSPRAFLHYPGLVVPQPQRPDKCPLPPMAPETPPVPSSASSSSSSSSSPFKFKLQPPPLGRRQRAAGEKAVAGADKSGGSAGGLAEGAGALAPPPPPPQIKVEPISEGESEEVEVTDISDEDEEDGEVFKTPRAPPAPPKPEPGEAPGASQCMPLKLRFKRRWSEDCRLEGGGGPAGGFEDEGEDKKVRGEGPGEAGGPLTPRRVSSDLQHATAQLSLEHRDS
# Method in brief: as §1
# [12] = molecular target: T7, ETV3L (Homo sapiens, UniProt Q6ZN32 1-361); conditions: protein: recombinant; tags: N-terminal GST; dsDNA, one strand shown
# T7 sequence: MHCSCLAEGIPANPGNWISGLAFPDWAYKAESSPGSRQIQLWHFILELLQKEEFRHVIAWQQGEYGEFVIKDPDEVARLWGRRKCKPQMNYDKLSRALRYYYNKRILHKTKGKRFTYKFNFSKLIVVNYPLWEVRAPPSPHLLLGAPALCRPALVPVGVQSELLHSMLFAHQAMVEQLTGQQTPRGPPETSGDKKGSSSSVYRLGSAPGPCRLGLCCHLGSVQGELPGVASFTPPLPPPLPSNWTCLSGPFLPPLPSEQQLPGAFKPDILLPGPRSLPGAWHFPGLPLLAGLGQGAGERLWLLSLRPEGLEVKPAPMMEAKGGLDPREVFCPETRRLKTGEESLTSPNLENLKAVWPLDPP
# Method in brief: as §1
# [13] = molecular target: T8, ETS2 (Homo sapiens, UniProt P15036 1-469); conditions: protein: recombinant; tags: N-terminal GST; dsDNA, one strand shown
# T8 sequence: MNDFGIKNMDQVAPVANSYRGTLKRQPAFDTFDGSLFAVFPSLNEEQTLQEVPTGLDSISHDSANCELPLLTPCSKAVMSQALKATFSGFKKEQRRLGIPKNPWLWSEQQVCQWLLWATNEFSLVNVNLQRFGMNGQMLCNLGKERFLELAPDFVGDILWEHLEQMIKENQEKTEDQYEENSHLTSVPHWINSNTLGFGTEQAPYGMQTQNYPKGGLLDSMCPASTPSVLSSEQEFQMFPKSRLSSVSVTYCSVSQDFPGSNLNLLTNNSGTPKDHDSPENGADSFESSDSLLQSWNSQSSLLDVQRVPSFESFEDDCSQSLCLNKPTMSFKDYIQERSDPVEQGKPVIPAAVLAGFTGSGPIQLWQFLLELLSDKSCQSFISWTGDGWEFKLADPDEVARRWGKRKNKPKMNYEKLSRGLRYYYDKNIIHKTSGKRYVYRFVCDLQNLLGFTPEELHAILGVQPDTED
# Method in brief: as §1
# [14] = molecular target: T9, SPDEF (Homo sapiens, UniProt O95238 1-335); conditions: protein: recombinant; tags: N-terminal GST; dsDNA, one strand shown
# T9 sequence: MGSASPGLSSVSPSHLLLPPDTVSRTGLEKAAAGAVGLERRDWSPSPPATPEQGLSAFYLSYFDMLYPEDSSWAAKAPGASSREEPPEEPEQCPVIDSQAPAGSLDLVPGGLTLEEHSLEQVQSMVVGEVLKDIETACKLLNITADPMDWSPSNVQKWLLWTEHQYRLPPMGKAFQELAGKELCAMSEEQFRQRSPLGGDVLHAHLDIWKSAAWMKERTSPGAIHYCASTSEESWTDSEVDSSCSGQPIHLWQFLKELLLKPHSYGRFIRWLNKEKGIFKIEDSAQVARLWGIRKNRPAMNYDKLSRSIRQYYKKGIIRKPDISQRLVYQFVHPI
# Method in brief: as §1
# [15] = molecular target: T10, ETV7 (Homo sapiens, UniProt Q9Y603 1-341); conditions: protein: recombinant; tags: N-terminal GST; dsDNA, one strand shown
# T10 sequence: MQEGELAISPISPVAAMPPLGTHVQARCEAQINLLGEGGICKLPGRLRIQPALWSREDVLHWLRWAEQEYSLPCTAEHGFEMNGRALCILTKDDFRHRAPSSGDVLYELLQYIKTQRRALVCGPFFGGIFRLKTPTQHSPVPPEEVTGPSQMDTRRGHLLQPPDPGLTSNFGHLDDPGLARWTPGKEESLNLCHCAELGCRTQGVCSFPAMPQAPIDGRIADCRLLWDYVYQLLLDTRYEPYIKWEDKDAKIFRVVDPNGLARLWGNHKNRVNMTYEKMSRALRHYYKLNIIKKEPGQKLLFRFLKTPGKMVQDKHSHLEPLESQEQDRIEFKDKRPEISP
# Method in brief: as §1
# [16] = molecular target: T11, ELF5 (Homo sapiens, UniProt Q9UKW6-2 1-255); conditions: protein: recombinant; tags: N-terminal GST; dsDNA, one strand shown
# T11 sequence: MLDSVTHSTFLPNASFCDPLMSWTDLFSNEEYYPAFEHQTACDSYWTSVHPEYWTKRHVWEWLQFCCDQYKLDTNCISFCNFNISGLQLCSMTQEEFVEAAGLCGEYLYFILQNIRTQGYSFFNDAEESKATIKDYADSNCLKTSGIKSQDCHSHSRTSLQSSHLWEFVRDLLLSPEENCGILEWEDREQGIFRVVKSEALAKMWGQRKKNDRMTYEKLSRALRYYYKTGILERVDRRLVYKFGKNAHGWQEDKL
# Method in brief: as §1
# [17] = molecular target: T12, ETV3 (Homo sapiens, UniProt P41162-2 1-143); conditions: protein: recombinant; tags: N-terminal GST; dsDNA, one strand shown
# T12 sequence: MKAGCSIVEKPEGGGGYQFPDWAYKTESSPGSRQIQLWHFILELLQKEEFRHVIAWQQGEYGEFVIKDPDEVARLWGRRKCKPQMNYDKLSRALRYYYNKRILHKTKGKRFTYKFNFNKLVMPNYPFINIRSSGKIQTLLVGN
# Method in brief: as §1
# [18] = molecular target: ETV6 (Homo sapiens, UniProt P41212 1-452); conditions: protein: recombinant; tags: N-terminal GST; dsDNA, one strand shown
# ETV6, sequence (P41212 whole entry): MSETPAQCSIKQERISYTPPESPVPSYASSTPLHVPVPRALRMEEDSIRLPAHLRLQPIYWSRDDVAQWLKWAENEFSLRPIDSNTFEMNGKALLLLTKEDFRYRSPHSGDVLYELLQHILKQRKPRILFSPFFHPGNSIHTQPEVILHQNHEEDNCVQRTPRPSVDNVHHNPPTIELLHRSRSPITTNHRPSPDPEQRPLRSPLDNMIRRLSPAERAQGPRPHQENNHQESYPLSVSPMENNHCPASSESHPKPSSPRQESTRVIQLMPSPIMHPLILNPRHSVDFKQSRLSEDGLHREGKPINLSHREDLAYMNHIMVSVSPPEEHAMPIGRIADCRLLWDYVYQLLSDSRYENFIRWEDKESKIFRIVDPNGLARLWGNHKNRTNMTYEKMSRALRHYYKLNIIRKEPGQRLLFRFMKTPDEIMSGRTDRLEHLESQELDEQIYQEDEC
# Method in brief: as §1
sequence,measurement,setting,value
TGGTCT,binding signal,[1],"1.45 fold enrichment (6-mer frequency, TF over GST control)"
same,binding signal,[2],"1.52 fold enrichment (6-mer frequency, TF over GST control)"
same,binding signal,[3],"1.12 fold enrichment (6-mer frequency, TF over GST control)"
same,binding signal,[4],"1.34 fold enrichment (6-mer frequency, TF over GST control)"
same,binding signal,[5],"1.57 fold enrichment (6-mer frequency, TF over GST control)"
same,binding signal,[6],"1.48 fold enrichment (6-mer frequency, TF over GST control)"
same,binding signal,[7],"1.33 fold enrichment (6-mer frequency, TF over GST control)"
same,binding signal,[8],"1.28 fold enrichment (6-mer frequency, TF over GST control)"
same,binding signal,[9],"1.17 fold enrichment (6-mer frequency, TF over GST control)"
same,binding signal,[10],"1.5 fold enrichment (6-mer frequency, TF over GST control)"
same,binding signal,[11],"1.52 fold enrichment (6-mer frequency, TF over GST control)"
same,binding signal,[12],"1.55 fold enrichment (6-mer frequency, TF over GST control)"
same,binding signal,[13],"1.39 fold enrichment (6-mer frequency, TF over GST control)"
same,binding signal,[14],"1.35 fold enrichment (6-mer frequency, TF over GST control)"
same,binding signal,[15],"1.28 fold enrichment (6-mer frequency, TF over GST control)"
same,binding signal,[16],"1.55 fold enrichment (6-mer frequency, TF over GST control)"
same,binding signal,[17],"1.44 fold enrichment (6-mer frequency, TF over GST control)"
same,binding signal,[18],"1.42 fold enrichment (6-mer frequency, TF over GST control)"
